This passage reports Potency and outcome results from PubChem BioAssay (NCATS).

Inconclusive results are not listed. Calls of active or inactive are those of the source. Unless noted, calls follow the shape of the dose curve; as a rule, active = well fitted curve in the direction sought with a large enough effect; inconclusive = small, poorly fitted or top-dose-only effect, or another doubt; inactive = no such curve, though single readings can be large; an effect the other way counts as inactive or inconclusive.

Assay [1] can be described thus: qHTS to identify inhibitors of the type 1 interferon - major histocompatibility complex class I in skeletal muscle: primary screen against the NCATS Pharmaceutical Collection (AID 1347407).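 Also: luminescence of HiBiT knocked into endogenous HLA-B as interferon-induced MHC class I level.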 Also: potency is read from the fitted curve at half-maximal effect. The gist of the method:
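Immortalized human myoblasts (C25cl48) with HiBiT knocked into endogenous HLA-B*08:01 were stimulated with 4 ng/ml IFN-beta and treated with compounds (8-point, 1:5, top 46 uM final) for 24 h at 37 C; HiBiT lytic luminescence read.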
On the technique in general: In qHTS, concentration-response curves come from the screen itself.

In assay [2] the target is Protein phosphatase 1D (Homo sapiens) (UniProt O15297). Description: RapidFire Mass Spectrometry qHTS Assay for Modulators of WT P53-Induced Phosphatase 1 (WIP1) (AID 1347424).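 Also: amount of dephosphorylated VEPPL-S-QETFS peptide product formed by WIP1; series mostly up to about 63 µM.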 The gist of the method:
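WIP1 (10 nM final) was preincubated 1 h at room temperature with compounds in Tris-HCl pH 7.5, 30 mM MgCl2, TCEP, EGTA, BSA; 2 uM VEPPL-pS-QETFS phosphopeptide was added for 5 min, quenched with formic acid, and dephosphorylated product quantified by RapidFire MS.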

Assay [3] shares this target. Description: Rhodamine-PBP qHTS Assay for Modulators of WT P53-Induced Phosphatase 1 (WIP1) (AID 1347425). In a few lines: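 WIP1 (5 nM final) was preincubated with compound for 1 hour at room temperature. It then dephosphorylated 10 uM VEPPL-pS-QETFS peptide in Tris-HCl pH 7.5 with 30 mM MgCl2. Released Pi was detected by 10 uM Rh-PBP fluorescence (ex 525/em 598 nm) read at 1-min intervals for 11 min, as delta f1 - f0.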

Assay [4] can be described thus: Primary qHTS for Huh7 cytotoxicity: counterscreen for inhibitors of MERS-S pseudotyped particle cell entry (AID 1479147; calls by dose curve).
A short description of assay [5]: Primary qHTS for inhibitors of MERS-S pseudo-typed particle cell entry (AID 1479149; calls by dose curve; also: nearly all actives have a fitted effect of over 60% in size).
A short description of assay [6]: Primary qHTS for Vero E6 cytotoxicity: counterscreen for inhibitors of SARS-S pseudo-typed particle cell entry (AID 1479150; calls by dose curve).
Assay [7] can be described thus: Primary qHTS for inhibitors of La Crosse Virus (LACV) - induced cell death in SH-SY5Y cells (AID 1508616).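 Also: top concentration of the series differs between compounds; higher means more rescue of cells from virus-induced death.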 The gist of the method:
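Luminescent ATP readout (ATPLite 1step, 5 min room temperature) measured rescue from LACV-induced death after 6 days of infection at 0.01 MOI; normalized to infected DMSO wells and uninfected DMSO wells.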

Assay [8] has as its target Calcium and integrin-binding protein 1 (Homo sapiens) (UniProt Q99828). The assay can be described thus: Primary qHTS for Identification of Calcium Integrin Binding Protein 1 (CIB1) Competitor (AID 1508620).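 Also: GST tagged CIB1 binding a fluorescein labelled alphaIIb integrin peptide tracer; top concentration of the series differs between compounds.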 In a few lines:
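Fluorescence polarization competition: CIB1-GST (1 uM final) preincubated with compound 15 min at room temperature, then FITC-labeled alphaIIb peptide (100 nM final) added for another 15 min. Polarization read at Ex 480/Em 540.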

The nature of assay [9]: Primary qHTS for inhibitors of SARS-S pseudo-typed particle cell entry (AID 1479145; calls by dose curve; also: nearly all actives have a fitted effect of over 45% in size).
The nature of assay [10]: qHTS for inhibitors of Rabies Virus screened against the NCATS CANVASS Library (AID 1347402; calls by dose curve; also: series mostly up to about 46 µM).
Assay [11] in a line: qHTS to identify inhibitors of the type 1 interferon - major histocompatibility complex class I in skeletal muscle: primary screen against the NCATS LOPAC collection (AID 1347405).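 Also: lytic HiBiT luminescence reporting HLA-B protein level.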 The gist of the method: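 Immortalized human C25cl48 myoblasts with HiBiT knocked into endogenous HLA-B*08:01 were stimulated with 4.0 ng/ml IFN-beta and given compounds in a 7-point, 1:4.3 titration from 46 uM final; after 24 hrs, lytic HiBiT luminescence was read.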

A short description of assay [12]: qHTS for inhibitors of adenylyl cyclases using a fission yeast platform: a pilot screen against the NCATS LOPAC library (AID 1347410). The gist of the method: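 S. pombe CHP2027 (AC9-GNAS-PDE4D2) carrying a PKA-repressed fbp1-GFP reporter was exposed to LOPAC compounds (final up to 57 µM) for 18 h at 30C in the dark, in EMM with histidine, lysine and uracil; GFP gain-of-signal read by laser scanning cytometry.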

Assay [13] is described as follows: qHTS to identify inhibitors of the type 1 interferon - major histocompatibility complex class I in skeletal muscle: primary screen against the NCATS Mechanism Interrogation Plate v5.0 (MIPE) Libary (AID 1347411). Also: nearly all actives have a fitted effect of over 65% in size. Also: potency is read from the fitted curve at half-maximal effect. The gist of the method:
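Immortalized human C25cl48 myoblasts with HiBit knocked into endogenous HLA-B*08:01 were stimulated with 4.0 ng/ml IFN-beta and exposed to compounds (11-point 1:3 titration, top 46 uM final) for 24 hrs at 37 C; HiBiT lytic luminescence measured.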

A short description of assay [14]: Validation qHTS assay for inhibitors of Activation Induced Cytidine Deaminase (AID): UDG Counterscreen signal (AID 1347427). In a few lines: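 Counterscreen read of UDG activity (2 U/mL, 4/3x) in the FRET deamination format with AID (1 uM, 4/3x), DJC20/DJC23 substrates (250 nM, 4x), 4 h at room temperature. NaOH stop, fluorescence at 560 ex/665 em.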
The target in assay [15] is Single-stranded DNA cytosine deaminase (Homo sapiens) (UniProt Q9GZX7). Description: Validation qHTS assay for inhibitors of Activation Induced Cytidine Deaminase (AID): AID signal (AID 1347429). In a few lines: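 AID and UDG were combined and compounds added at final up to 114 uM, then DJC20/DJC23 FRET substrate was added for 4 hr at room temperature. NaOH was then added for 30 min before fluorescence was read at 540/590 nm.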

Assay [16] concerns the target Calcium and integrin-binding protein 1 (Homo sapiens) (UniProt Q99828). The assay can be described thus: Validation qHTS for Identification of Calcium Integrin Binding protein 1 (CIB1) Competitor (AID 1508618). The gist of the method: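 Fluorescence polarization with 1 uM CIB1-GST and 100 nM FITC-alphaIIb peptide in HEPES pH 7.4, NaCl, 5 mM CaCl2, Tween20. Compounds at up to 114 uM final, preincubated with protein 15 min; read after 15 min more at RT.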

Protein phosphatase 1D (Homo sapiens), sequence (O15297 whole entry, looked up): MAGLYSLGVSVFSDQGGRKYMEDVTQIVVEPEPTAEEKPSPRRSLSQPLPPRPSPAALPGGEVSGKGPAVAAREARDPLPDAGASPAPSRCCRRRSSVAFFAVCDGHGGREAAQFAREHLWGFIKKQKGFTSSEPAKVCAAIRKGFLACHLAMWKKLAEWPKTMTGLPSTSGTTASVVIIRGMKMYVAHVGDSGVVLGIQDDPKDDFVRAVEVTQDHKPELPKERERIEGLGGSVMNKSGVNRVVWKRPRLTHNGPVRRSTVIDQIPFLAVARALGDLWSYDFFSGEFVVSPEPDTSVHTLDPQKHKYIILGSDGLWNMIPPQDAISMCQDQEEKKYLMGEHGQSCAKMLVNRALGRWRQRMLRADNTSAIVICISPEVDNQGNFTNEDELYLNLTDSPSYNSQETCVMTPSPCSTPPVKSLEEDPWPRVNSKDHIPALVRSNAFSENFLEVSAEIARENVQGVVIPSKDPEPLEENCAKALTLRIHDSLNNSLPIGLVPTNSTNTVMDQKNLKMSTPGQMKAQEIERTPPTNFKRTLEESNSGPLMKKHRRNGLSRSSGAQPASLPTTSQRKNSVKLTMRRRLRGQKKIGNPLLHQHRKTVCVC
Calcium and integrin-binding protein 1 (Homo sapiens), sequence (Q99828 whole entry, looked up): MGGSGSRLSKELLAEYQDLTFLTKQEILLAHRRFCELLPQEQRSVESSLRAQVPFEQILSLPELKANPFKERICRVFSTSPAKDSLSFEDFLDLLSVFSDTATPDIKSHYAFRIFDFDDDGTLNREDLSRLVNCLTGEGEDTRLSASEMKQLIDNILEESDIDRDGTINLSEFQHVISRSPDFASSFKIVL
Single-stranded DNA cytosine deaminase (Homo sapiens), sequence (Q9GZX7 whole entry, looked up): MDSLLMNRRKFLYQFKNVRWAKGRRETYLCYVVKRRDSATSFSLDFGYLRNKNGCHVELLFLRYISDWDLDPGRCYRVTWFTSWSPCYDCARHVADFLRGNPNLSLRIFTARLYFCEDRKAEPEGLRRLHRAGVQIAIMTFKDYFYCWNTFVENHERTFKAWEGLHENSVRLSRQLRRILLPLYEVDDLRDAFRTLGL

Consider `c1ccc2c(c1)sc1ccccc12`, for which the Potency entry in [1], in assay [2], in assay [4], in assay [5], in assay [6] and in [8] was “inactive” in each case. Further, the result in assay [3] and in assay [7] was inactive.
`Nc1ccccc1`: the Potency entry in assay [1], in [2], in assay [9], in [4], in [5] and in assay [6] was “inactive” in each case. Further, in assay [8], the Potency entry is “inactive”. For the same molecule, the result in assay [3] and in assay [7] was inactive.
For the molecule `COP(=S)(OC)Oc1ccc(S(=O)(=O)N(C)C)cc1`, the Potency entry in assay [1], in [2], in assay [9], in [4], in [5] and in assay [6] was “inactive” throughout. Moreover, in [8], the Potency entry was “inactive”. Besides, the molecule was classed as inactive in [3] and in [7].
As to `COc1ccc2[nH]cc(CCNC(C)=O)c2c1`, the molecule was classed as inactive in [10]. The Potency entry in [9], in [4], in [5] and in assay [6] was “inactive” in each case.
Take `CCC1(c2ccc(N)cc2)CCC(=O)NC1=O` (stereo not given): the molecule was classed as inactive in assay [11], in assay [12], in assay [3], in assay [14], in assay [15] and in assay [7]. The result in assay [16] was inactive. Besides, the Potency result in [1], in assay [13], in assay [2], in assay [9], in assay [4] and in [5] was “inactive” in each case. Also, the Potency result in assay [6] and in [8] was “inactive” throughout.
As for `COc1cccc2c1C(=O)c1c(O)c3c(c(O)c1C2=O)C[C@@](O)(C(=O)CO)CC3OC1CC(N2CCOC(OC)C2)C(O)C(C)O1` (stereo not given in full), the Potency is 2970 nM (active) in [1] and 93 nM (active) in assay [13]. Moreover, the outcome in [3] and in assay [7] was inactive. Besides, the Potency result in [9], in [5] and in [6] was “inactive” each time.
Turning to `CC(C)c1cccc(C(C)C)c1O`, the molecule was called inactive in assay [11], in assay [12], in assay [3], in [14], in assay [15] and in assay [7]. Also, in assay [16], the result was inactive. The Potency entry in [1], in assay [13], in assay [9], in assay [4], in [5] and in assay [6] was “inactive” in each case. In addition, the Potency result in [8] is “inactive”.
As for `CC(Cc1ccccc1)NCCn1cnc2c1c(=O)n(C)c(=O)n2C` (stereo not given), the Potency result in assay [1], in [2] and in [8] was “inactive” throughout. The result in assay [3] and in assay [7] was inactive.
Regarding `c1ccc(N2CCNCC2)cc1`, the Potency entry in assay [1], in [2] and in assay [8] was “inactive” in each case. Moreover, the call in assay [3] and in assay [7] was inactive.
Turning to `CC(C)c1c(CN(C)C(C)Cc2ccccc2)n(C)n(-c2ccccc2)c1=O` (stereo not given), the Potency entry in [1], in [2] and in assay [8] was “inactive” in each case. Further, the molecule was called inactive in assay [3] and in [7].
Take `CC(Cc1ccccc1)N(C)Cc1ccco1` (stereo not given): the Potency result in [1], in assay [2] and in [8] was “inactive” throughout. The result in assay [3] and in [7] was inactive.
For the molecule `CCN(CC)CCc1c[nH]c2ccccc12`, the Potency entry in assay [1], in assay [2] and in [8] was “inactive” each time. Besides, the molecule was classed as inactive in assay [3] and in [7].
For `CCN[C@@H](C)Cc1cccc(C(F)(F)F)c1`, the Potency entry in assay [1], in assay [2] and in assay [8] was “inactive” each time. Moreover, the call in assay [3] and in [7] was inactive.
Turning to `CCC(CC)(CNC(=O)CCCO)c1cccc(OC)c1`, the Potency result in assay [1], in assay [2], in [4], in [5] and in assay [8] was “inactive” throughout. The molecule was called inactive in assay [3] and in assay [7].
In the case of `COc1ccc2c3c1O[C@H]1[C@H](O)CC[C@H]4[C@@H](C2)N(C)CC[C@@]341`, the Potency result in assay [1], in [2] and in assay [8] was “inactive” each time. In addition, the call in assay [3] and in assay [7] was inactive.
Turning to `[N-]=[N+]=CC(=O)OC[C@H](N)C(=O)O`, the Potency entry in [1], in [2] and in assay [8] was “inactive” each time. Moreover, the result in assay [3] and in assay [7] was inactive.
Consider `COc1cc(OC)c(OC)cc1C=O`, for which the Potency result in assay [1], in assay [2] and in [8] was “inactive” each time. Also, the molecule was classed as inactive in [3] and in assay [7].
For `COC(=O)C(Cl)C(=O)OC`, the Potency result in assay [1], in assay [2] and in [8] was “inactive” each time. The molecule was classed as inactive in assay [3] and in assay [7].
As for `CC1(C)C(C=C(Cl)Cl)C1C(=O)OC(C#N)c1cccc(Oc2ccccc2)c1` (stereo not given), the Potency entry in assay [1] and in assay [2] was “inactive” throughout. The molecule was called inactive in [3] and in assay [7].
On to `Clc1ccccc1N1CCNCC1`, for which the Potency result in [1], in assay [2] and in assay [8] was “inactive” throughout. For the same molecule, the result in [3] and in [7] was inactive.
Regarding `CCCOC(=O)c1cncn1C(C)c1ccccc1` (stereo not given), the Potency entry in [1], in assay [2] and in assay [8] was “inactive” throughout. The result in assay [3] and in assay [7] was inactive.
On to `Nc1nc(N)nc(NC2CC2)n1`, for which the Potency result in assay [1], in assay [2] and in assay [8] was “inactive” in each case. Moreover, the call in [3] and in [7] was inactive.
With `O=c1[nH]c2ccccc2n1C1CCNCC1`, the Potency entry in assay [1], in [2] and in assay [8] was “inactive” in each case. In addition, the result in [3] and in assay [7] was inactive.
For `c1ccc(CN2CCNCC2)cc1`, the Potency result in [1], in assay [2] and in assay [8] was “inactive” each time. The molecule was called inactive in assay [3] and in assay [7].
Turning to `CC(C)NC(C)C`, the Potency result in [1], in assay [2], in assay [4], in assay [5], in assay [6] and in assay [8] was “inactive” in each case. Further, the molecule was classed as inactive in [3].
Take `COC(=O)[C@@H](N)CCCN/C(N)=N/[N+](=O)[O-]`: the Potency entry in assay [1], in assay [2] and in [8] was “inactive” in each case. In addition, the molecule was called inactive in assay [3] and in [7].
`CCCCCCCCCC(=O)O[C@H]1CC[C@H]2[C@@H]3CCC4=CC(=O)CC[C@@H]4[C@H]3CC[C@]12C`: the Potency result in assay [1], in [2] and in [8] was “inactive” throughout. Further, the outcome in assay [3] and in assay [7] was inactive.
On to `ClCCN1CCCC1`, for which the Potency entry in [1], in [2] and in [8] was “inactive” each time. Further, the outcome in [3] and in [7] was inactive.
Take `C[C@H]1[C@@H]2Cc3ccc(O)cc3[C@@]1(C)CCN2C`: the Potency result in assay [1], in [2] and in [8] was “inactive” throughout. For the same molecule, the call in [3] and in [7] was inactive.
`CN1CCC(O)(c2ccc(F)cc2)C(C(=O)c2ccc(F)cc2)C1` (stereo not given): the Potency entry in [1], in [2] and in assay [8] was “inactive” each time. Also, the outcome in [3] and in [7] was inactive.
Take `O=C(O)c1ccc(=O)[nH]c1`: the Potency entry in [1], in assay [2] and in [8] was “inactive” throughout. Also, the outcome in assay [3] and in assay [7] was inactive.
